In paper PMC7862700, “An all-to-all approach to the identification of sequence-specific readers for epigenetic DNA modifications on cytosine”:

Key:
Assay in all cases: DAPPL (digital affinity profiling via proximity ligation, sequencing); 10 mM Tris-HCl pH 7.5, 50 mM NaCl, 1 mM DTT, 4% glycerol, room temperature, 30 min; GST-TFs on glutathione beads, 16-mer random dsDNA library, 0.1% formaldehyde crosslink after washing; high values mean tight binding
FEV = target: T1, FEV (Homo sapiens, UniProt Q99581 1-238); conditions: protein: recombinant; tags: N-terminal GST; dsDNA, one strand shown
T1 sequence: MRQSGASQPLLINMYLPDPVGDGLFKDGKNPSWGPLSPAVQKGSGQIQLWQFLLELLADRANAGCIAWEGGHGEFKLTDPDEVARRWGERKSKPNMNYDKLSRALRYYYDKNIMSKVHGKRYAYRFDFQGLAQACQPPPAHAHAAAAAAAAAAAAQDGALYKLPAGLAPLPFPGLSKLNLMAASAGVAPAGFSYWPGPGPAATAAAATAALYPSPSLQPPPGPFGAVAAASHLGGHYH
Summary of the method: (§1)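 Binding signal is each hexamer's read frequency for a factor divided by its frequency in the tag-only sample. The factors were GST-fused human transcription factors from yeast, captured on glutathione beads, DNA-barcoded and pooled with that sample. Pools were incubated with 200 nmole of a random double-stranded 16-mer DNA library in Tris/NaCl/DTT/glycerol buffer at room temperature for 30 min, then washed, crosslinked with 0.1% formaldehyde, proximity-ligated with BsaI/T4 ligase (1 h, 37 °C), PCR-amplified and sequenced on an Illumina NextSeq500.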

ETV5 = ETV5 (Homo sapiens, UniProt P41161 1-510); conditions: protein: recombinant; tags: N-terminal GST; dsDNA, one strand shown
Chain of ETV5 (P41161 whole entry): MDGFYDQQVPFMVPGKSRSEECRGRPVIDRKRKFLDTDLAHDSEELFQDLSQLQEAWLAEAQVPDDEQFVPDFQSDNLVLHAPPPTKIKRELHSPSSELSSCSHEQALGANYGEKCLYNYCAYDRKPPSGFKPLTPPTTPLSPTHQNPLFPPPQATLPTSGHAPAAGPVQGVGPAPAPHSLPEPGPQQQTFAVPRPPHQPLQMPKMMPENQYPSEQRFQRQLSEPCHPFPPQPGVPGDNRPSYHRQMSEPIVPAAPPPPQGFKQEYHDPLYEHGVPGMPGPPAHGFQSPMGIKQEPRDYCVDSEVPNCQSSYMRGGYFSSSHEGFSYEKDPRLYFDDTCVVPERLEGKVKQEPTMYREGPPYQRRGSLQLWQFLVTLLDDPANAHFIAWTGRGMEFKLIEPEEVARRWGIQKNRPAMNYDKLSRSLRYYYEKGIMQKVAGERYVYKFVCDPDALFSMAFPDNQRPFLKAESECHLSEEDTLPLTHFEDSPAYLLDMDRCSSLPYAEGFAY
Summary of the method: as §1

HSF1 = HSF1 (Homo sapiens, UniProt Q00613 1-529); conditions: protein: recombinant; tags: N-terminal GST; chain copies: 3; dsDNA, one strand shown
Chain of HSF1 (Q00613 whole entry): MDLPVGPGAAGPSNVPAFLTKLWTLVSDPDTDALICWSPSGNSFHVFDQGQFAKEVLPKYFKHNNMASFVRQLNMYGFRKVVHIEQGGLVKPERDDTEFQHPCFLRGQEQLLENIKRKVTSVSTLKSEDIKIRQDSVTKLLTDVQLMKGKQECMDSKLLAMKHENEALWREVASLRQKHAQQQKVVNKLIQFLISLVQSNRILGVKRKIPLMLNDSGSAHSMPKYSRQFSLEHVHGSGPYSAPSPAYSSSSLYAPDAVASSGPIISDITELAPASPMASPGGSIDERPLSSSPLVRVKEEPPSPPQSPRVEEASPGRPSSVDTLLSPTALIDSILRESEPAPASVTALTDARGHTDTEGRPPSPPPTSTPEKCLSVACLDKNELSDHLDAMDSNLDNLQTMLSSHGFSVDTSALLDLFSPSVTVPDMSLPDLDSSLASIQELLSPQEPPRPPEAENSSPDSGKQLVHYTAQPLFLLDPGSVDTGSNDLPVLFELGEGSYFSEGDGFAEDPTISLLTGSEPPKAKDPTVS
Summary of the method: as §1

SPIC = target: T2, SPIC (Homo sapiens, UniProt Q8N5J4 1-248); conditions: protein: recombinant; tags: N-terminal GST; dsDNA, one strand shown
T2 sequence: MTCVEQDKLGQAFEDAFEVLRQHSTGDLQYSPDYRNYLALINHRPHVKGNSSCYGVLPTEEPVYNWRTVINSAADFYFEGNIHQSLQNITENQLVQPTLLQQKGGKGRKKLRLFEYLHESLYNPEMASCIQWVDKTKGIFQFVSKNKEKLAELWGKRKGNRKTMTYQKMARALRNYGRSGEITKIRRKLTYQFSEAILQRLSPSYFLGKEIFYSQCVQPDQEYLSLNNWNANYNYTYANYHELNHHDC
Summary of the method: as §1

ELF4 = ELF4 (Homo sapiens, UniProt Q99607 1-663); conditions: protein: recombinant; tags: N-terminal GST; dsDNA, one strand shown
Chain of ELF4 (Q99607 whole entry): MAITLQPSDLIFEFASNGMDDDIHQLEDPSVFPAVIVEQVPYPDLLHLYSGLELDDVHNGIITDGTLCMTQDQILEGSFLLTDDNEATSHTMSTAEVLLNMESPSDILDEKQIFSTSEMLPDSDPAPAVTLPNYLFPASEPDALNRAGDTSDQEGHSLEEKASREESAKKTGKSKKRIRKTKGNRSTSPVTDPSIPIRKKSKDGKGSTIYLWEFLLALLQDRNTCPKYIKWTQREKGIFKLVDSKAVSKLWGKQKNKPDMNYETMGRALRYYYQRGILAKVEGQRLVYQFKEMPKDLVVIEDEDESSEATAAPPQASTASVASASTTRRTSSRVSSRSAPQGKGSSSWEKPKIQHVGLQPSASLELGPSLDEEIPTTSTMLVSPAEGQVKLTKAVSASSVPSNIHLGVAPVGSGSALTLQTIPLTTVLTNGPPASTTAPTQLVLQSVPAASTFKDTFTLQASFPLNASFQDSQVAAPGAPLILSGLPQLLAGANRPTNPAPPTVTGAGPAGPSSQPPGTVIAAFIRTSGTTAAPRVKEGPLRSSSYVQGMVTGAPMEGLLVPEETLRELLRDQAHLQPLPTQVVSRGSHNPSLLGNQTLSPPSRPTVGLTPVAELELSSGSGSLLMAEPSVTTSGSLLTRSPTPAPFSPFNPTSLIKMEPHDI
Summary of the method: as §1

ETV2 = target: T3, ETV2 (Homo sapiens, UniProt O00321 1-342); conditions: protein: recombinant; tags: N-terminal GST; dsDNA, one strand shown
T3 sequence: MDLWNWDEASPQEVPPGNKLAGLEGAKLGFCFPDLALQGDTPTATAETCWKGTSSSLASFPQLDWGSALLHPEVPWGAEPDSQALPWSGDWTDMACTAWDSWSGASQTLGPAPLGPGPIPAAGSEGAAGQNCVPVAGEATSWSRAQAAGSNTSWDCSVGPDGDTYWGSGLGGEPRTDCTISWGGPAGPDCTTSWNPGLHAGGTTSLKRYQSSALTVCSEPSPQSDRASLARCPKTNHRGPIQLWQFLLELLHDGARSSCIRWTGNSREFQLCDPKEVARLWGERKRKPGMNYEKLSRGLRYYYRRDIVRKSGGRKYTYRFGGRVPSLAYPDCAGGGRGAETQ
Summary of the method: as §1

ELF3 = target: T4, ELF3 (Homo sapiens, UniProt P78545 1-371); conditions: protein: recombinant; tags: N-terminal GST; dsDNA, one strand shown
T4 sequence: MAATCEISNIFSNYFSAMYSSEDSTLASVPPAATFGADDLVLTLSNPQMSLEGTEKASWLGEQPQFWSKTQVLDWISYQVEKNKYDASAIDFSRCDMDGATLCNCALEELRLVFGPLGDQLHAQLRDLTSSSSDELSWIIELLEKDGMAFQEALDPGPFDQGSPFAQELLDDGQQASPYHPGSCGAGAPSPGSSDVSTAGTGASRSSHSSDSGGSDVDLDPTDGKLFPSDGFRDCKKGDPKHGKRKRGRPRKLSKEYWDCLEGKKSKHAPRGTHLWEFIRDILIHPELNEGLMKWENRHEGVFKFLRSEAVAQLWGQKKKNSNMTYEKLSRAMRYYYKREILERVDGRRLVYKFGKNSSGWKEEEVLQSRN
Summary of the method: as §1

ETV1 = ETV1 (Homo sapiens, UniProt P50549 1-477); conditions: protein: recombinant; tags: N-terminal GST; dsDNA, one strand shown
Chain of ETV1 (P50549 whole entry): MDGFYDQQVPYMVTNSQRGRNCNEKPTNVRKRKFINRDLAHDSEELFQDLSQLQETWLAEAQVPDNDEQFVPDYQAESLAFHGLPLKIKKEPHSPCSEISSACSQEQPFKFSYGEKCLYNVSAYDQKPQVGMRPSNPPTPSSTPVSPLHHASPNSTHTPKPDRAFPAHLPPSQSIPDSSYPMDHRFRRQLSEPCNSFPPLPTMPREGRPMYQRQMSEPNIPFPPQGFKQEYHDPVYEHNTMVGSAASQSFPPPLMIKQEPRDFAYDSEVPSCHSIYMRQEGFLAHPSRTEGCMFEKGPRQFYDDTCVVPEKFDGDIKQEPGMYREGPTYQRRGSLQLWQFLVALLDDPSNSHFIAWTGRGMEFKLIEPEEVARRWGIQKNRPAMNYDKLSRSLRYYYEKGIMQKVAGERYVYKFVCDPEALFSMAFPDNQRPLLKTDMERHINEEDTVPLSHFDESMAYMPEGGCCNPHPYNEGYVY
Summary of the method: as §1

ERF = target: T5, ERF (Homo sapiens, UniProt P50548 1-548); conditions: protein: recombinant; tags: N-terminal GST; dsDNA, one strand shown
T5 sequence: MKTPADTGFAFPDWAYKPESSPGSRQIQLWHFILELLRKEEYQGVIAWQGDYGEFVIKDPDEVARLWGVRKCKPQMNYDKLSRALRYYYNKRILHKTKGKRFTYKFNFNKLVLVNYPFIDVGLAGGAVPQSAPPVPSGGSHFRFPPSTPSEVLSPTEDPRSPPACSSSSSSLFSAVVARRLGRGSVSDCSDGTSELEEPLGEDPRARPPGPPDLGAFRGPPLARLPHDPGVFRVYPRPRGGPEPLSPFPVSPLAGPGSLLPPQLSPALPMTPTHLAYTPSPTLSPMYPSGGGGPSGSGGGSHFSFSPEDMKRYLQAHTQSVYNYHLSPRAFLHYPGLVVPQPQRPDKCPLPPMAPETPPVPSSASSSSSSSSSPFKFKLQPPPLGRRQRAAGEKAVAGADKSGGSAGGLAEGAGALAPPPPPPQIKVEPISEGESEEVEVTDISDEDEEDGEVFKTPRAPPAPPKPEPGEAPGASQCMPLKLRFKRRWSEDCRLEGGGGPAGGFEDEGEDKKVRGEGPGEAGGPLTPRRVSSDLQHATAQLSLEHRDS
Summary of the method: as §1

ETS2 = target: T6, ETS2 (Homo sapiens, UniProt P15036 1-469); conditions: protein: recombinant; tags: N-terminal GST; dsDNA, one strand shown
T6 sequence: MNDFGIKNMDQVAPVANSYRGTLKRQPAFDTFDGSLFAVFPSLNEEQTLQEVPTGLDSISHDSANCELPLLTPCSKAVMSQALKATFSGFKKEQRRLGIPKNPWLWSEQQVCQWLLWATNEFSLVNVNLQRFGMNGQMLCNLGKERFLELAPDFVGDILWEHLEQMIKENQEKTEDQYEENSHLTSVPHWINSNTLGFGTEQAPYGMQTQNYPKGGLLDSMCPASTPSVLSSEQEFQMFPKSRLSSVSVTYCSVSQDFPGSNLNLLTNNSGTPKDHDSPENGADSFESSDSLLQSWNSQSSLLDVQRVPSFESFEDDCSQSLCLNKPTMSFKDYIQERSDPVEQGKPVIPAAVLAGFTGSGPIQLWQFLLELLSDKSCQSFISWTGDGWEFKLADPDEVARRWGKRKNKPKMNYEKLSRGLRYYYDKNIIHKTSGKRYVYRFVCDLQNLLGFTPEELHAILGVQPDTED
Summary of the method: as §1

SPDEF = target: T7, SPDEF (Homo sapiens, UniProt O95238 1-335); conditions: protein: recombinant; tags: N-terminal GST; dsDNA, one strand shown
T7 sequence: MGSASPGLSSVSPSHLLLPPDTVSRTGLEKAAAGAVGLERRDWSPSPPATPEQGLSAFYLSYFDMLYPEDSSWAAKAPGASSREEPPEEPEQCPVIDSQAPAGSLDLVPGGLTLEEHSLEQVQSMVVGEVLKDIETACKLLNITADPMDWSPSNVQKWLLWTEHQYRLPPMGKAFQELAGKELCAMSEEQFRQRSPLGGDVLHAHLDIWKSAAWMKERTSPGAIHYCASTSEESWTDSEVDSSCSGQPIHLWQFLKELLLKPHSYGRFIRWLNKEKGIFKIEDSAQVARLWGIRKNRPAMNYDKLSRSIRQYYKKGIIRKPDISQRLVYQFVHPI
Summary of the method: as §1

ETV7 = target: T8, ETV7 (Homo sapiens, UniProt Q9Y603 1-341); conditions: protein: recombinant; tags: N-terminal GST; dsDNA, one strand shown
T8 sequence: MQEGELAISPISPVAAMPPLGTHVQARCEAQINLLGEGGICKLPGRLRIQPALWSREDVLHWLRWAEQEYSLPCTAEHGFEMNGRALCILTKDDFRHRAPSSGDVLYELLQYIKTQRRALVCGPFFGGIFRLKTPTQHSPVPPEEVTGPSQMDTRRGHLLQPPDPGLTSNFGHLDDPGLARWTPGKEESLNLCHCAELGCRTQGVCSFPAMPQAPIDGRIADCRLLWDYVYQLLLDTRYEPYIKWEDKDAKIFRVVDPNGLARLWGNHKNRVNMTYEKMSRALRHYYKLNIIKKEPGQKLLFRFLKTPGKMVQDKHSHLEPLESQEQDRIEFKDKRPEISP
Summary of the method: as §1

ELF5 = target: T9, ELF5 (Homo sapiens, UniProt Q9UKW6-2 1-255); conditions: protein: recombinant; tags: N-terminal GST; dsDNA, one strand shown
T9 sequence: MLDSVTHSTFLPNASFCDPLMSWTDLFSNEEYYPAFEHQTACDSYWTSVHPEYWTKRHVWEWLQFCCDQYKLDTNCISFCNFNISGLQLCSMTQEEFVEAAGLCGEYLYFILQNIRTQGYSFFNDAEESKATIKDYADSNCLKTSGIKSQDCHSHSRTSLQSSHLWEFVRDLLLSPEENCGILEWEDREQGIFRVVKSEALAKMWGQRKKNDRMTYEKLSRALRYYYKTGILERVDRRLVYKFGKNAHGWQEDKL
Summary of the method: as §1

ELK4 = target: T10, ELK4 (Homo sapiens, UniProt P28324-2 1-405); conditions: protein: recombinant; tags: N-terminal GST; dsDNA, one strand shown
T10 sequence: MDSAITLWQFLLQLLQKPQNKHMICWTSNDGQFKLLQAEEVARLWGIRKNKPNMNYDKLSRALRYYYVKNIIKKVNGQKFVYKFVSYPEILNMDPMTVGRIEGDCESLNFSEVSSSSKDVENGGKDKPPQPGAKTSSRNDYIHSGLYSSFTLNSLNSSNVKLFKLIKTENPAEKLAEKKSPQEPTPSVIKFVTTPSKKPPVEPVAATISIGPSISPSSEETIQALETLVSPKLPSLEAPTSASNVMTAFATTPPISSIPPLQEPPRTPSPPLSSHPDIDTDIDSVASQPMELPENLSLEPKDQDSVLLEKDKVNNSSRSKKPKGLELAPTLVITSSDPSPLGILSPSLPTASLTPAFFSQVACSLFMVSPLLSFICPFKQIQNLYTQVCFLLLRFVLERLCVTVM
Summary of the method: as §1

CRX = CRX (Homo sapiens, UniProt O43186 1-299); conditions: protein: recombinant; tags: N-terminal GST; dsDNA, one strand shown
Chain of CRX (O43186 whole entry): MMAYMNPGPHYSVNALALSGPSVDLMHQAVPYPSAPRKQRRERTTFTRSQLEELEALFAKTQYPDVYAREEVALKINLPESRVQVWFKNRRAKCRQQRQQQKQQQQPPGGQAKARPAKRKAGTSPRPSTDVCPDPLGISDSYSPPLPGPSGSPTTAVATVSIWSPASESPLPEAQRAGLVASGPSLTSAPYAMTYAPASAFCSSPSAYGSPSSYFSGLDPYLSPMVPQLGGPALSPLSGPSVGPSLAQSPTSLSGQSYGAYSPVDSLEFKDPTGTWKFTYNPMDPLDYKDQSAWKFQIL
Summary of the method: as §1

ETV3L = target: T11, ETV3L (Homo sapiens, UniProt Q6ZN32 1-361); conditions: protein: recombinant; tags: N-terminal GST; dsDNA, one strand shown
T11 sequence: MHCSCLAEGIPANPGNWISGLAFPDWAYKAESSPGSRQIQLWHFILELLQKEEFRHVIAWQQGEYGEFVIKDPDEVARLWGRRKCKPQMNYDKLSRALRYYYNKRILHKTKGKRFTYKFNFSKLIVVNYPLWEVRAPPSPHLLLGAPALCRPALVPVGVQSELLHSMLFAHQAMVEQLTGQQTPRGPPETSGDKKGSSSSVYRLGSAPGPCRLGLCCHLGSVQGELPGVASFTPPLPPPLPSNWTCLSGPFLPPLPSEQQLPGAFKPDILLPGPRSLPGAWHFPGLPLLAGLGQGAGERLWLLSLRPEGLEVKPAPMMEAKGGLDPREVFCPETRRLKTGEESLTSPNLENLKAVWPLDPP
Summary of the method: as §1

ETV3 = target: T12, ETV3 (Homo sapiens, UniProt P41162-2 1-143); conditions: protein: recombinant; tags: N-terminal GST; dsDNA, one strand shown
T12 sequence: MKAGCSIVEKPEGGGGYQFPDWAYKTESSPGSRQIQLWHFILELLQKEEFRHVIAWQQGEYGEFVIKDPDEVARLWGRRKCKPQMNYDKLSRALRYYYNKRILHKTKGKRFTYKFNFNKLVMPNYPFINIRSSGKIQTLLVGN
Summary of the method: as §1

| Sequence | binding signal (FEV) | binding signal (ETV5) | binding signal (HSF1) | binding signal (SPIC) | binding signal (ELF4) | binding signal (ETV2) | binding signal (ELF3) | binding signal (ETV1) | binding signal (ERF) | binding signal (ETS2) | binding signal (SPDEF) | binding signal (ETV7) | binding signal (ELF5) | binding signal (ELK4) | binding signal (CRX) | binding signal (ETV3L) | binding signal (ETV3) |
| --- | --- | --- | --- | --- | --- | --- | --- | --- | --- | --- | --- | --- | --- | --- | --- | --- | --- |
| CTATGA | 1.08 fold enrichment (6-mer frequency, TF over GST control) | 1.07 fold enrichment (6-mer frequency, TF over GST control) | 1.04 fold enrichment (6-mer frequency, TF over GST control) | 1.17 fold enrichment (6-mer frequency, TF over GST control) | 1.1 fold enrichment (6-mer frequency, TF over GST control) | 1.19 fold enrichment (6-mer frequency, TF over GST control) | 1.15 fold enrichment (6-mer frequency, TF over GST control) | 1.02 fold enrichment (6-mer frequency, TF over GST control) | 1.12 fold enrichment (6-mer frequency, TF over GST control) | 1.15 fold enrichment (6-mer frequency, TF over GST control) | 1.07 fold enrichment (6-mer frequency, TF over GST control) | 1.08 fold enrichment (6-mer frequency, TF over GST control) | 1 fold enrichment (6-mer frequency, TF over GST control) | – | – | – | – |
| TGTTCG | 1.01 fold enrichment (6-mer frequency, TF over GST control) | 1.06 fold enrichment (6-mer frequency, TF over GST control) | 1.6 fold enrichment (6-mer frequency, TF over GST control) | 1.15 fold enrichment (6-mer frequency, TF over GST control) | – | – | 1.17 fold enrichment (6-mer frequency, TF over GST control) | 1.05 fold enrichment (6-mer frequency, TF over GST control) | 1.2 fold enrichment (6-mer frequency, TF over GST control) | 1.15 fold enrichment (6-mer frequency, TF over GST control) | 1.03 fold enrichment (6-mer frequency, TF over GST control) | 1.15 fold enrichment (6-mer frequency, TF over GST control) | 1.03 fold enrichment (6-mer frequency, TF over GST control) | 1.01 fold enrichment (6-mer frequency, TF over GST control) | 1.06 fold enrichment (6-mer frequency, TF over GST control) | 1.01 fold enrichment (6-mer frequency, TF over GST control) | 1.01 fold enrichment (6-mer frequency, TF over GST control) |
